Compound activity (PubChem BioAssay)
KKLEB cytotox: CF airway cell cytotoxicity counter-screen. KKLEB CF airway cells viability, ATPlite luminescence, overnight; active compounds read low; cells stimulated with P. aeruginosa culture filtrate. activity change (cytotoxicity), % at 5 µM. 0.36% of 360,000 active. AID 602141;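 active = corrected activity change at or below -50% at 5 µM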
HIF-2a inh: HIF-2a inhibition; 786-0 RCC cells HIF-2a reporter, luciferase luminescence, overnight; inhibition, % at 18.8 µM; 0.72% of 360,000 active;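 active = inhibition of the luminescence signal of 40% or more relative to plate controls, in a single-dose primary screen at 18.75 µM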
Shn3 3UTR inh: inhibitors of Schnurri-3 3'UTR reporter in osteoblasts. Clone20 osteoblast Shn3 3'UTR firefly luciferase, 24 h. inhibition, % at 12.5 µM. 0.52% of 360,000 active. AID 588674;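 active = mean inhibition of at least 75% with every replicate also reaching 75%; inconclusive = mean inhibition at least 75% but some replicate below; inactive = mean inhibition below 75%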;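 note: 0% = median of neutral control wells and 100% = pilot-screen positive control compound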
CF NFkB block: inhibitors of cystic fibrosis induced NF-kB. KKLEB NF-kB-GFP reporter, PAF-induced, GFP fluorescence overnight. inhibition, % at 5 µM. 0.86% of 360,000 active. AID 588850;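 active = at least 50% inhibition at 5 µM, scaled per plate between neutral and stimulator controls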;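 note: PAF is a Pseudomonas aeruginosa culture filtrate used as stimulus; plate controls were PAF-stimulated DMSO wells for no effect and unstimulated DMSO wells for full effect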
TRPM1 prom inh: MITF TRPM1 promoter inhibition in SK-MEL-5 cells; SK-MEL-5 TRPM1 promoter luciferase, 24 h; inhibition, % at 12.5 µM; 0.83% of 330,000 active;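 active = mean inhibition across replicates of 60% or more, whatever share of single replicates reaches that level; inconclusive = some that reach 60%, reason not given; inactive = mean inhibition across replicates below 60%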
Peg3 prom inh: Peg3 promoter activity inhibition. HeLa PEG-Prom luciferase reporter, luminescence, overnight. inhibition, % at 20 µM. 1.7% of 360,000 active;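 active = inhibition of at least 50% at 20 µM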
Numbers without * were called inactive; ? = inconclusive; . = no result shown. Sampled rows, rich in hits. Any-hit rate of the full collection: about 2.8%.

SMILES | KKLEB cytotox | HIF-2a inh | Shn3 3UTR inh | CF NFkB block | TRPM1 prom inh | Peg3 prom inh
CCOC(=O)C1=C(CCl)NC(=O)NC1c1ccc2c(c1)OCO2 (stereo not drawn) | -6 | 25 | 5 | 18 | 69* | 41
CCCC(O)(c1ccc(Br)cc1)C(CN1CCOCC1)c1ccc(Cl)cc1 (stereo not drawn) | -11 | 7 | 4 | 18 | -3 | 58*
Brc1ccc(-n2cnc(-c3ccccc3)c2)cc1 | -12 | -186 | -19 | -17 | -41 | -152
COc1cc2c3nnc(-c4ccc(F)cc4)c-3cn(Cc3ccc(F)cc3)c2cc1OC | -21 | 0 | -13 | -201 | 73* | 98*
O=C(NCCN1CCC(n2c(=O)[nH]c3ccccc32)CC1)c1ccc(F)cc1Cl | . | -2 | . | . | . | .
COc1cccc2c1C(=O)c1c(O)c3c(c(O)c1C2=O)CC(O)(C(=O)CO)CC3OC1CC(N(C)C)C(O)C(C)O1 (stereo not drawn) | -37 | 38 | 97* | 76* | 69* | 93*
CCCCn1nnnc1C(c1ccccc1OC(F)(F)F)N1CCN(C/C=C/c2ccccc2)CC1 (stereo not drawn) | -2 | -20 | 12 | 18 | . | 5
CCCCCCCC/C=C\CCCCCCCC(=O)NCCc1ccc(O)c(O)c1 | 6 | 18 | 91* | 59* | 40 | -13
c1ccc(-c2nnc(-c3ccccn3)nn2)nc1 | -7 | -160 | -40 | 11 | -29 | -122
Cc1ccccc1CN1C(=O)/C(=C\c2ccc(C(=O)NCCN3CCOCC3)cc2)Sc2ccccc21 | 7 | 18 | 16 | 13 | -3 | 57*
O=C(N/N=C/c1cc([N+](=O)[O-])ccc1N1CCNCC1)c1ccc([N+](=O)[O-])cc1 | -7 | 28 | 5 | -5 | 84* | 103*
c1ccc(-c2cccc(-c3ccccn3)n2)nc1 | -10 | -19 | 88* | 23 | 52 | 14
O=C1NC(=S)SC1=Cc1ccc2c(c1)OCO2 | -24 | -137 | -28 | 39 | -1 | -78
COc1c(Br)cc(Br)cc1/C=N/NC(=O)c1ccncc1 | 7 | 9 | 18 | -9 | -1 | 18
CNC(=S)N1CCN(CCNC2=CC(=O)CC(C)(C)C2)CC1 | 18 | 18 | 6 | -3 | -4 | 1
Cc1cc(OCCN2CCC(Cc3ccccc3)CC2)ccc1[N+](=O)[O-] | -8 | -24 | -9 | -1 | 11 | -6
CCOCCCNC(=O)c1ccc(-n2c(=S)[nH]c3ccccc3c2=O)cc1 | -10 | 23 | 22 | -10 | 10 | 1
COc1cccc(C(=O)OCC(=O)NC23CC4CC(CC(C4)C2)C3)c1 | -3 | 10 | -2 | 5 | 3 | -11
O=C1C=CC(=O)c2c(O)c(N3CCN(CCO)CC3)c(Cl)c(O)c21 | 15 | 90* | 99* | -23 | 99* | 102*
COc1ccc(OC)c(-c2csc(NC(=O)CSc3nnnn3C)n2)c1 | 6 | -24 | -2 | -6 | -7 | 6
CC(=O)O[C@]1(C(C)=O)CCC2C3C=C(C)C4=CC(=O)CC[C@]4(C)C3CC[C@@]21C (stereo partly drawn) | 5 | 30 | 19 | 52* | 6 | -4
O=C(NCc1cc([N+](=O)[O-])ccc1O)c1cccnc1Sc1ccccc1Cl | -15 | 7 | 3 | 13 | 9 | 14
Cc1cccc(Nc2nc(N3CCOCC3)nc(N3CCOCC3)n2)c1 | -14 | 29 | 35 | 51* | -16 | 7
C=CCC[C@@H](Cc1ccc(F)cc1)C(=O)OC[C@H](C)NC(=O)[C@@H](CC=C)CC(=O)N[C@@H](CO)Cc1ccccc1 | 7 | 19 | 10 | 9 | 0 | 5
Cc1ccc([N+](=O)[O-])cc1N=Nc1c(-c2ccc([N+](=O)[O-])cc2)[nH]n(C(N)=S)c1=O | -44 | -29 | 54 | -27 | 64* | 48
SMILES | KKLEB cytotox | HIF-2a inh | Shn3 3UTR inh | CF NFkB block | TRPM1 prom inh | Peg3 prom inh
O=C1NCN(c2ccccc2)C12CCN(CCCC(c1ccc(F)cc1)c1ccc(F)cc1)CC2 | 21 | -9 | 55 | 9 | 10 | 82*
CCCCCOc1ccc(Br)cc1CSC(=N)N | -6 | 16 | 89* | 25 | 39 | 104*
CCC(=O)OCC(=O)N=c1sccn1Cc1ccc(C)cc1 | 7 | 4 | 1 | 3 | 7 | -1
Cc1nnc(NCc2n[nH]c(=O)c3ccccc23)c2ccccc12 | 4 | -42 | -8 | -9 | 20 | 106*
CCC(CO)Oc1cc(NCc2ccc(Cl)cc2)c2ncn(C(C)C)c2c1 (stereo not drawn) | -6 | 3 | -31 | 15 | 11 | 15
CC(C)N(CCn1c(SCC(=O)Nc2cccnc2Cl)nc2ccccc2c1=O)C(C)C | -6 | 3 | 11 | 6 | -3 | -3
CCc1ccccc1NC(=O)CNC(=O)c1cc(C2CC2)nn1-c1ccccc1 | -2 | 7 | 2 | 8 | 14 | 18
COc1cc(-c2noc(C)c2C#Cc2ccc(N)cc2)cc(OC)c1OC | -21 | -47 | -5 | 52* | 20 | -67
O=C(OC1C2C=CC1C1C(=O)NC21)c1ccccc1 (stereo not drawn) | 0 | 7 | -12 | 12 | . | 3
CN(C)S(=O)(=O)c1ccc(Cl)c(NC(=O)CSc2nc3c(cc2C#N)C(=O)CC(C)(C)C3)c1 | -4 | 17 | 22 | 28 | -1 | -15
COc1ccc2ccccc2c1-c1sc(Nc2ccccc2)n[n+]1-c1ccc(F)cc1 | -14 | -6 | 3 | 17 | 5 | 87*
COc1cccc(-n2c(N)c(C(=O)Nc3c(C)n(C)n(-c4ccccc4)c3=O)c3nc4ccccc4nc32)c1 | -27 | 8 | 20 | 19 | 13 | 60*
O=C(COc1ccc(/C=N/NC(=O)c2cc3ccccc3o2)cc1Cl)Nc1ccccc1 | -93* | -75 | 27 | 90* | 95* | 108*
Cc1cccc(Cn2cc(/C=C/[N+](=O)[O-])c3ccccc32)c1 | -5 | 36 | -10 | 3 | 19 | 48
CCOC(=O)c1[nH]c2cc3c(cc2c1NC(=O)CN1CCc2ccccc2C1)OCO3 | -4 | -8 | 25 | -2 | 13 | 68*
COc1ccc(C(=O)N/C(=C/c2cccs2)c2nc3ccccc3[nH]2)cc1OC | -2 | -12 | -9 | -10 | -6 | -7
COc1cc2nc(N3CCN(C(=O)c4ccco4)CC3)nc(N)c2cc1OC | 2 | -2 | 10 | -21 | 53 | 56*
CCCCC[C@H]1CN(Cc2ccc(OC)cc2)C(=O)[C@@H]1CC(=O)NCc1ccccc1 | -11 | 6 | 89* | -7 | 52 | 15
COC(=O)C[C@@H]1C[C@@H]2c3cc(NC(=O)Cc4ccncc4)ccc3O[C@@H]2[C@@H](CO)O1 | -6 | 6 | -4 | 4 | . | -3
Cc1ccccc1NC(=O)CN1CCN(C(=O)c2ccco2)CC1 | -2 | -3 | 3 | -14 | 0 | 53*
Cc1c(CN2CCC(CO)(Cc3cccc(C(F)(F)F)c3)CC2)c2ccccc2n1C | -19 | 4 | -10 | 32 | 27 | 112*
COc1ccc(C2=CSC3=C(C(=O)c4cccc(S(=O)(=O)N(C)C)c4)CCN23)cc1 | -27 | 1 | 21 | -12 | 17 | -2
COc1cc(/C=N/NC(=Nc2ccc(C)cc2)c2nc3ccccc3s2)ccc1O | -12 | 73* | 52 | -16 | 69* | 72*
